# High-throughput results: PubChem, National Center for Advancing Translational Sciences (NCATS)
# A selection: hits, their analogues and other compounds. The true share with any hit is near 19%.
# HT1080-NT tox: kills 2HG-producing HT-1080-NT fibrosarcoma cells; Potency, µM (highest dose often 46.1 µM), for the others: at the highest dose activity, negative = less viability, usual class: cytotoxic; 360,000 compounds, 1.6% hits; HT-1080-NT fibrosarcoma viability, CellTiter-Glo ATP luminescence, 48 h; AID 686970;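 further: NT is the 2HG producing partner of a matched IDH1 knockdown line; potency means the concentration at half of the fitted maximal effect; 0% = DMSO-treated cells and -100% = media-only wells without cells; nearly all actives have a fitted effect of over 55% in size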
#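 Viability by CellTiter-Glo luminescence after 48 h compound exposure at 37C of HT-1080-NT cells (750/well, RPMI, 5% FBS). % activity scaled between DMSO wells and medium-only wells, then curve-fitted and categorized by curve class.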
# uPA surface inh: blocks generation of uPA at the cell surface; cell surface uPA generation assay, qHTS; Potency, µM (titrated, usually from 38.3 µM), for inactives: top-dose activity change, negative = inhibition, hits mostly inhibitors; 330,000 compounds, 0.31% hits; active means well fitted inhibition curve with a large enough effect; inconclusive means small, poorly fitted or top-dose-only effect; inactive means no such curve, though single readings can be large or run the other way; tested in mouse RAW 264.7 cells; further: potency means the concentration at half of the fitted maximal effect; nearly all actives have a fitted effect of over 55% in size
# HT1080 IDH1KD tx: toxicity to HT-1080 IDH1 knockdown cells (counter line); AID 686971; Potency, µM (doses to about 46.1 µM), inactives show at the top dose activity, negative = toxicity, hits mostly cytotoxic; 360,000 compounds, 2% hits; HT-1080 IDH1 knockdown viability, ATP luminescence, 48 h;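 further: potency means the concentration at half of the fitted maximal effect; 0% = DMSO wells and -100% = cell-free medium wells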
#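 Luminescent ATP read-out (CellTiter-Glo, 10 min at room temperature) after 48 h compound exposure at 37 °C gave viability of IDH1-knockdown HT-1080 cells. Activity was normalised to DMSO and cell-free wells, then fitted as concentration-response curves.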
# IL1B secr inh: blocks inflammasome-driven IL-1 beta release; activity change, % at 57.5 µM; THP-1 LPS/ATP IL-1B secretion, AlphaLISA, 16 h; active compounds read low; 360,000 compounds, 4.7% hits; AID 743279; in the data active means activity change below about -50%; inconclusive means mostly about -30% to -49%
#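 THP-1 cells pretreated 1 hr with compounds (up to 57.5 uM final), then stimulated with LPS (250 ng/mL final) plus ATP (1.25 mM final); secreted IL-1B measured by AlphaLISA after 16 hr, decreased signal indicating inhibition.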
# TDP1 cell CPT: growth inhibition of DT40 Tdp1-/-;hTDP1 cells with camptothecin (screen for TDP1 inhibitors) | chicken DT40 Tdp1-/-;hTDP1 cells + 20 nM CPT, ATP luminescence, 48 h | 420,000 compounds, 12% hits | Potency, µM (highest dose often 46.2 µM), inactives show at the highest dose activity change, negative = growth inhibition, most hits filed as inhibitors; further: potency means the concentration at half of the fitted maximal effect; nearly all actives have a fitted effect of over 55% in size
#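 Chicken DT40 Tdp1-/- cells stably complemented with human TDP1 were seeded at 400 cells/well in medium containing 20 nM camptothecin, exposed to pin-transferred compounds, and grown at 37 °C for at least 48 hr. Viability was read as ATP luminescence.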
# DT40 TDP1 no CPT: qHTS for Inhibitors of human tyrosyl-DNA phosphodiesterase 1 (TDP1): qHTS in cells in absence of CPT; DT40 Tdp1-/- hTDP1 cells, no CPT, ATP luminescence, 48 h; Potency, µM (highest dose often 46.2 µM), without a hit: at the highest dose activity change, negative = growth inhibition, actives largely listed as inhibitors; 420,000 compounds, 15% hits; AID 686978, 2013; further: potency means the concentration at half of the fitted maximal effect; nearly all actives have a fitted effect of over 55% in size
#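 Luminescent ATP content (CellTiter-Glo) served as the growth readout. Knockout chicken DT40 cells expressing human TDP1 were exposed to compounds without camptothecin for a minimum 48 hr at 37 °C.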
# The depositor's hits bear a star; i = inactive; ? = inconclusive; / = no result given; [ ] = another dose, or the depositor's remark. Unless noted, the call rests on the fitted dose curve; in most records, active means well fitted curve in the direction sought with a large enough effect; inconclusive means small, poorly fitted or top-dose-only effect, or another doubt; inactive means no such curve, though single readings can be large; an effect the other way counts as inactive or inconclusive. Unless noted, on the % scale 0 is the no-effect control and ±100 the full control effect.
SMILES,HT1080-NT tox,uPA surface inh,HT1080 IDH1KD tx,IL1B secr inh,TDP1 cell CPT,DT40 TDP1 no CPT
COc1ccccc1N=c1oc2cc(O)ccc2cc1C(N)=O,23µM*,-8%,?,?,?,?
COCCn1c(C)cc(C(=O)COc2ncnc3ccc(Br)cc23)c1C,-6%,6%,0%,11,-2%,-18%
COc1ccc(N(CC(=O)NCc2ccccc2Cl)S(=O)(=O)c2c(C)[nH]c(=O)[nH]c2=O)cc1,/,/,/,/,-1%,-13%
COc1cc2c3c(n(C)c(=O)c2cc1OC)-c1cc2c(cc1C3=O)OCO2,9%,-6%,-2%,10,?,?
OCC1(CCOc2ccccc2)CCN(Cc2ccccc2C(F)(F)F)CC1,?,5%,-25%,-55*,-12%,-27%
CC1(C)Cc2c(ccc3ccccc23)/C(=C/C(=O)N2CCCCC2)N1,?,-1%,?,-62*,16µM*,15µM*
COc1ccc(CCNC(=O)Cn2ncc3c(C)n(Cc4ccccc4F)c(C)c3c2=O)cc1OC,/,/,/,/,8%,-29%
CCOC(=O)N1CCN(S(=O)(=O)N2CCCC(C(=O)NCCc3ccc(OCC)c(OCC)c3)C2)CC1 (configuration not stated),-2%,4%,2%,7,3%,0%
COc1ccc(C(=O)NCc2ccncc2)cc1S(=O)(=O)NCc1ccc(Cl)cc1,-3%[9.24 µM],-7%,6%,2,-18%,10%
CC(C)CNC(=O)C1C(=O)Nc2ccccc2C(=O)N1C(C)(C)C (configuration not stated),13%,/,19%,-12,2%,-1%
Cc1ccc(NC(=O)CSc2ccc3nnc(CCNS(=O)(=O)c4ccccc4)n3n2)cc1Cl,/,/,/,/,16µM*,?
OC(COCc1ccccc1)CN1CCCC1 (configuration not stated),5%,2%,2%,5,-9%,-8%
NC(CSC(c1ccccc1)(c1ccccc1)c1ccccc1)C(=O)O (configuration not stated),?,-9%,?,10,5.8µM*,5.2µM*
CCOc1ccc(-c2c(C)nn3c(C)c(C(=O)NCCc4ccccc4)cnc23)cc1OCC,/,/,/,/,?,5.2µM*
Cc1ccc(OCc2nc(-c3ccccn3)n[nH]2)cc1,-10%,-6%,-15%,47,3.3µM*,4.6µM*
CC1(C(=O)Nc2cnc3ccccc3c2)CCN1Cc1ccc2ccccc2c1 (configuration not stated),?,/,?,-11,15µM*,?
COc1ccccc1NC(=O)N1CCC(NC(=O)C2CCCCC2)CC1,1%,-1%,1%,-5,-4%,-27%
COc1ccc(C2NCCc3c2[nH]c2ccccc32)cc1COc1ccc(F)cc1 (configuration not stated),?,?,?,-93*,?,21µM*
COCC(=O)N1CCC2(CC1)CCN(C(=O)Nc1cccc(F)c1)CC2,/,/,/,/,9%,0%
CCCCCCCCCCCCC/C=C/[C@@H](O)[C@H](CO)NC(C)=O,/,/,/,/,-15%[4.12 µM],?
CCc1sc(C(=O)NCc2ccccc2)cc1C,-5%,1%,-13%,-21,21µM*,13µM*
Cc1ccc(Cn2c(C)nc3ccc([N+](=O)[O-])cc3c2=O)cc1,-2%,4%,0%,-13,18µM*,21µM*
O=C(COc1cccc(Cl)c1)Nc1nc(-c2ccc(S(=O)(=O)N3CCOCC3)cc2)cs1,-2%,8%,-5%,-2,21µM*,12µM*
O=C1NC[C@H](CCCCN2CCN(Cc3ccccc3)C(=O)C2=O)N(CCC2CCCCC2)C1=O,5%,/,-5%,-1,2%,-20%
